# Assay results from ChEMBL document CHEMBL3988442, “University of Dundee, Small-Polar-MMV Screening Library” (2021).
# Out of some 69,000 compounds screened, about 1,000 (1.4%) showed an effect of 50% or more. The sample holds strong results, similar compounds and a random draw of the others, so the mix is not that of the screen.
# System: Leishmania donovani
# Assay: Leishmania intramacrophage assay
# Format: functional, organism-based
# Design: scale not given: in the data most compounds retested in dose-response had high values
smiles,measurement,setting,value
O=C(CCCn1cnc2ccccc2c1=O)Nc1nc[nH]n1,Percent Effect,"30.3 µM, […]",-11.87%
CC(C)c1ccc(S(=O)(=O)N2CSCC2C(=O)NCC(F)(F)F)cc1 (configuration not stated),Percent Effect,30 µM,31.97%
CC(C)CCCNC(=O)Nc1ccc(C(N)=O)c(Cl)c1,Percent Effect,30 µM,-4.358%
Cn1cc(C2COC3(CCN(C(=O)Cc4ccccc4)CC3)C2)cn1 (configuration not stated),Percent Effect,"30.3 µM, […]",7.925%
O=C(Cc1ccncc1)N1CCC2(CC1)CC(c1ccccc1)CO2.O=C(O)C(F)(F)F (configuration not stated),Percent Effect,"30.3 µM, […]",68.9%
CC1COC2(CCN(C(=O)Cc3ccncc3)CC2)C1.O=C(O)C(F)(F)F (configuration not stated),Percent Effect,"30.3 µM, […]",9.251%
O=C(Cc1ccccn1)N1CCC2(CC1)CN(c1ncccn1)CCO2.O=C(O)C(F)(F)F.O=C(O)C(F)(F)F,Percent Effect,"30.3 µM, […]",12.21%
O=C(CC1CC1)N1CCC2(CC1)CN(c1ncccn1)CCO2,Percent Effect,"30 µM, 30.03 µM",2.315%
O=C(Cc1ccccc1)N1CCC2(CC1)CN(c1ncccn1)CCO2,Percent Effect,"30.3 µM, […]",60.82%
OCC1(NCc2cnc(-c3ccccn3)s2)CCOCC1,Percent Effect,"30.3 µM, […]",-4.185%
CNC(=O)NCC(=O)N(C)C(c1ccc(Cl)cc1)c1cccnc1 (configuration not stated),Percent Effect,"30.3 µM, […]",-0.8032%
CN(Cc1cncnc1)[C@H]1CN(C(=O)c2ccc[nH]2)[C@@H]2CCCO[C@@H]21,Percent Effect,"30.3 µM, […]",13.74%
CCCc1n[nH]c(C2CN(C(=O)CCCn3ccnc3C)CCO2)n1 (configuration not stated),Percent Effect,"30.3 µM, […]",52.76%
CCCc1n[nH]c(C2CN(C(=O)CCCn3cccn3)CCO2)n1 (configuration not stated),Percent Effect,"30 µM, 30.03 µM",8.129%
CCCc1n[nH]c(C2CN(C(=O)CCCn3ccnc3)CCO2)n1 (configuration not stated),Percent Effect,"30.3 µM, […]",48.09%
CCCC(=O)NCC(=O)Nc1cc(F)ccc1SCC(F)F,Percent Effect,"30.3 µM, […]",-46.76%
CN(C)C(=O)CN1C[C@@H]2CC[C@H](C1)N(C(=O)CCCn1cncn1)C2,Percent Effect,"30.3 µM, […]",3.091%
CC(C)(C)n1nnnc1CN(Cc1ccccc1)Cc1ccccc1Cl,Percent Effect,"30.3 µM, […]",-43.37%
CC(C)(C)n1nnnc1CN(Cc1ccccc1)Cc1ccc(Cl)cc1,Percent Effect,"30.3 µM, […]",73.63%
CC(C)(C)n1nnnc1CN(CCc1ccccc1)Cc1ccccc1,Percent Effect,"30.3 µM, […]",46.18%
CCC(CNC(=O)c1ccccc1OC)N1CCc2ccccc2C1 (configuration not stated),Percent Effect,"30.3 µM, […]",6.323%
CC(C)OCCCNC(=O)CS(=O)(=O)Cc1ccc(Cl)cc1,Percent Effect,30 µM,-19.7%
COC(=O)N1CCCN(Cn2nc(C)c(Br)c2C)CC1,Percent Effect,"30.3 µM, […]",-25.9%
CCC(=O)N1CCCN(Cn2nc(C)c(Br)c2C)CC1,Percent Effect,"30.3 µM, […]",-2.566%
COCC(=O)N1CCN(Cn2nc(C)c(Br)c2C)CC1,Percent Effect,"30.3 µM, […]",52.22%
Cc1ccn(Cc2nc(C(C)OCC(C)C)no2)c(=O)c1 (configuration not stated),Percent Effect,"30.3 µM, […]",4.888%
Cc1[nH]ccc1C(=O)N1CCC2(CC1)c1nc[nH]c1CCN2CC(C)C,Percent Effect,"30.3 µM, […]",14.63%
COc1cccc(C(O)CNC(=O)CC2CCCCC2)c1 (configuration not stated),Percent Effect,"30.3 µM, […]",-1.709%
c1ccc(COc2cccc(CNC3CCc4ncnn4C3)c2)cc1 (configuration not stated),Percent Effect,30 µM,-0.9201%
CCN1CCC(CC(=O)NCC(O)c2cccc(OC)c2)CC1 (configuration not stated),Percent Effect,"30.3 µM, […]",23.15%
OC(CNC1CCSCC1)c1cccc(OCc2ccccc2)c1 (configuration not stated),Percent Effect,"30.3 µM, […]",77.88%
OC(CNC1CCOCC1)c1cccc(OCc2ccccc2)c1 (configuration not stated),Percent Effect,"30.3 µM, […]",10.21%
CN1CCC(NCC(O)c2cccc(OCc3ccccc3)c2)CC1 (configuration not stated),Percent Effect,"30.3 µM, […]",100.4%
CN(Cc1cnn(C)c1)C(=O)Cc1ccc2c(c1)OCCO2,Percent Effect,"30.3 µM, […]",1.956%
COCCCN(C)C1CCCN(Cc2noc(C)n2)C1 (configuration not stated),Percent Effect,"30 µM, 30.03 µM",26.31%
Cc1nc(CN(C)C2CCN(Cc3cccc4c3OCCO4)C2)no1 (configuration not stated),Percent Effect,30 µM,6.673%
Cn1ccnc1CCNC(=O)NCCC1CCCCO1 (configuration not stated),Percent Effect,"30.3 µM, […]",11.89%
O=C(C1CCOC1)N1C[C@H]2CN(c3ccccc3)C(=O)[C@H]2C1 (some centres not stated),Percent Effect,"30.3 µM, […]",6.072%
CCc1ncncc1C(=O)NCCN1CCC(C)CC1,Percent Effect,"30 µM, 30.03 µM",18.33%
Cc1ncncc1C(=O)NCCN1CCC(C)CC1,Percent Effect,"30.3 µM, […]",57.89%
CC1CCN(CCNC(=O)c2cncnc2C(C)C)CC1,Percent Effect,"30 µM, 30.03 µM",11.52%
Cn1cnnc1C1CCCN(C(=O)NCCOc2ccccc2)C1 (configuration not stated),Percent Effect,"30 µM, 30.03 µM",2.584%
CCc1nc(C2CCCN2C(=O)CCc2cscn2)no1 (configuration not stated),Percent Effect,30 µM,-30.43%
Cc1cccc(CN(Cc2ccccn2)Cc2ncc(C(C)(C)C)o2)c1,Percent Effect,"30.3 µM, […]",68.09%
Cc1cccc(CN(Cc2ccccn2)S(=O)(=O)N(C)C)c1,Percent Effect,"30.3 µM, […]",9.457%
CCN(Cc1cccc(Cl)c1)Cc1ncc(C(C)(C)C)o1,Percent Effect,"30.3 µM, […]",12.9%
Cc1ccc(F)c(C(=O)N2C[C@@H](C(=O)O)[C@H](c3ccncc3)C2)c1Cl,Percent Effect,"30.3 µM, […]",16.35%
O=S1(=O)CCC(c2nc(-c3cccc(Br)c3)no2)C1 (configuration not stated),Percent Effect,"30.3 µM, […]",2.793%
COCCN(Cc1cnn(C)c1)CC1CCN(C(C)C)CC1,Percent Effect,"30.3 µM, […]",53.86%
COCCN(Cc1cnn(C)c1)CC1CCOC1 (configuration not stated),Percent Effect,"30.3 µM, […]",-5.95%
COCCN(Cc1cnn(C)c1)Cc1ccc(C)o1,Percent Effect,"30.3 µM, […]",22%
c1ccc2c(N3CCCC3Cn3cccn3)ncnc2c1 (configuration not stated),Percent Effect,"30 µM, 30.03 µM",38.82%
Cc1nccn1CC1CCCN1S(=O)(=O)Cc1ccccc1F (configuration not stated),Percent Effect,"30 µM, 30.03 µM",17.08%
COCc1noc(-c2cc(Cl)c3c(c2)OCO3)n1,Percent Effect,"30.3 µM, […]",-15.75%
O=C(CCn1c(=O)oc2ccccc21)NCC(O)c1ccc(Cl)cc1 (configuration not stated),Percent Effect,"30.3 µM, […]",46.94%
O=C(CCn1c(=O)oc2ccccc21)NCC(O)c1ccc(F)c(F)c1 (configuration not stated),Percent Effect,"30.3 µM, […]",41.71%
O=C(CCn1c(=O)oc2ccccc21)NCC(O)c1ccccc1 (configuration not stated),Percent Effect,"30.3 µM, […]",50.97%
OC1=C2C(=Nc3n[nH]c(O)c3C2c2ccccc2Cl)CCC1 (configuration not stated),Percent Effect,"30.3 µM, […]",11.34%
CN(C)c1cncc(C2CCN(CCO)CC2)n1,Percent Effect,"30 µM, 30.03 µM",34.76%
CCC(=O)N1Cc2nccn2CC(CN(C)Cc2cccnc2)C1.O=C(O)C(F)(F)F.O=C(O)C(F)(F)F (configuration not stated),Percent Effect,"30 µM, 30.03 µM",14.09%
CN(Cc1cccnc1)CC1CN(C(N)=O)Cc2nccn2C1 (configuration not stated),Percent Effect,"30.3 µM, […]",59.79%
COCC(=O)N1Cc2nccn2CC(CN(C)Cc2cccnc2)C1 (configuration not stated),Percent Effect,"30.3 µM, […]",24.51%
NC(=O)CCn1cc(CNCCCc2ccccc2O)c2ccccc21,Percent Effect,"30.3 µM, […]",30.89%
Cc1ccsc1CNCC1CCCN1c1cccnn1 (configuration not stated),Percent Effect,30 µM,29.66%
CC(C)N1CCC2(CCCN(Cc3ccc(F)cc3)C2=O)C1 (configuration not stated),Percent Effect,"30.3 µM, […]",12.06%
CCCc1cc(N2CCC(N[C@H]3CC[C@H](O)CC3)CC2)nc(C)n1,Percent Effect,"30.3 µM, […]",8.442%
Cc1nn(C)c2cn(CC(=O)N3CCN(c4ccccc4)CC3)nc12,Percent Effect,"30.3 µM, […]",30.49%
